Most compounds without a hit are left out; they make up all but 2.7% or so of the library.
Tau fluor cs = counter-screen for tau fibril formation inhibitors. Potency, µM (top dose mostly 57.7 µM), inactives show at the top dose activity change, negative = decrease. tau K18 P301L Alexa594 fluorescence, heparin fibrillization. hit rate 0.93% among 280,000; further: potency means the concentration at half of the fitted maximal effect; nearly all actives have a fitted effect of over 55% in size
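Human tau K18 P301L (15 uM unlabeled, 0.24 uM Alexa 594-labeled) in 100 mM sodium acetate pH 7 with 20 uM heparin, 6 hr at 37 C. ThT 30 uM added, 1 hr ambient; Alexa 594 FP and total fluorescence read at 555/632 nm.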
Tau ThT inhib = inhibitors of human tau fibril formation, thioflavin T binding. P10636. recombinant tau K18 P301L (four-repeat tau fragment), heparin-induced fibrillization, ThT fluorescence. Potency, µM (series often up to 57.4 µM), for the others: at the highest dose activity, negative = inhibition, most hits filed as inhibitors. hit rate 2.1% among 270,000; further: potency means the concentration at half of the fitted maximal effect; nearly all actives have a fitted effect of over 55% in size
Target sequence (P10636 561-689 P618L limits assumed): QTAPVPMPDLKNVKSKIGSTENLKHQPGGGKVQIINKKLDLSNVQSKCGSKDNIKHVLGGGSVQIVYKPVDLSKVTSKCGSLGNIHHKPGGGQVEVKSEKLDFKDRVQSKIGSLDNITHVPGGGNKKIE
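Heparin-induced (20 uM) aggregation of recombinant human K18 P301L tau, 15 uM unlabeled with 0.24 uM labeled, pH 7 acetate buffer, 6 hr at 37 C with compound. Fibrils quantified by 30 uM ThT fluorescence after 1 hr ambient incubation.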
Tau fibril FP = inhibitors of human tau fibril formation | Potency, µM (doses to about 57.7 µM), for the others: at the highest dose activity, negative = inhibition, actives largely listed as inhibitors | hit rate 0.39% among 280,000 | K18 P301L tau heparin fibrillization, Alexa594 FP, 6 h | P10636; further: potency means the concentration at half of the fitted maximal effect; nearly all actives have a fitted effect of over 55% in size
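FP of Alexa 594-tau after heparin (20 uM) induction. Substrate: human K18 P301L, 15 uM unlabeled, 0.24 uM labeled. Buffer 100 mM sodium acetate pH 7. 6 hr, 37 C.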
FBPA coupling cs = counter-screen for Giardia aldolase inhibitors: coupling enzyme system; coupling enzyme system counterscreen, AmpLite Red fluorescence; AID 2472; hit rate 0.67% among 290,000; activity change, negative = inhibition, % at 58.2 µM, hits read low; in the data active means activity change below about -30%
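First, compound is pin-transferred into glyceraldehyde-3-phosphate coupling-enzyme reagent at 57.5 uM final and held 10 min at RT. Next, substrate, coupling system and AmpLite Red are added. After 20 min RT, fluorescence (525/598 nm) is read.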
* hit, by the source's call; ? = inconclusive; nt = no result shown; ! = not confirmed by another sample; [ ] = another dose, or the depositor's remark. Unless noted, the call rests on the fitted dose curve; in most records, active means well fitted curve in the direction sought with a large enough effect; inconclusive means small, poorly fitted or top-dose-only effect, or another doubt; inactive means no such curve, though single readings can be large; an effect the other way counts as inactive or inconclusive. On the % scale 0 is the no-effect control and ±100 the full control effect.

SMILES	Tau fluor cs	Tau ThT inhib	Tau fibril FP	FBPA coupling cs
CN1CCN(S(=O)(=O)c2ccc(NC(=O)c3ccccc3Cl)cc2)CC1	nt	nt	nt	2
NC(=O)c1ccc(N2CCN(c3ccccc3O)CC2)c([N+](=O)[O-])c1	-18%	?	5%	1
CCN(CC)CCNC(=O)C(=O)NCC(c1cccnc1)N1CCN(c2ccc(F)cc2)CC1 (configuration not stated)	-6%	-16%	11%	nt
CCOC(=O)N1CCC(NC(=O)c2cc3c(-c4ccc(OC)c(OC)c4)nn(C)c3s2)CC1	-12%	-7%	4%	4
CCOC(=O)c1c(-c2ccc(Br)cc2)csc1NC(=O)c1ccc(C(C)(C)C)cc1	-1%	-6%	6%	nt
Cc1ccc(-c2nc(Nc3cccc(O)c3)c3ccccc3n2)cc1	nt	nt	nt	0
Cc1cccc(N=C2NC(=O)/C(=C/C=C/c3ccco3)S2)c1C	?	16µM*	?	0
CCOC(=O)Cc1ccc(NC(=O)Nc2ccccc2OCc2cc(=O)n3ccccc3n2)cc1	-8%	-4%	1%	nt
Cc1ccc(-c2nc(Nc3ccc(N4CCOCC4)cc3)c3ccccc3n2)cc1	4µM*[quencher]	16µM*	?	-4
C/C(=N\Nc1ccc(Cl)c(Cl)c1)c1ccc(-n2ccnc2)cc1	14µM*[quencher]	?	2%	0
CCCCN(C)C(=O)Cn1c(SCC(=O)Nc2ccc(C)c(C)c2)nc2ccccc21	-8%	-2%	10%	nt
CCCCN(C)CCCNC(=O)C1CCN(S(=O)(=O)CCC)CC1	-8%	-4%	-4%	nt
CCCCCCCC/C=C\CCCCCCCCCCCC(=O)O	nt	nt	nt	12
COc1ccccc1NC(=O)c1cc2c(-c3ccccc3)nn(-c3ccccc3)c2s1	-24%	-4%	?	nt
CSC(=NC#N)N1CCN(c2ccc([N+](=O)[O-])cc2)CC1	-21%	2µM*	0%	1
Cc1ccc(C)n1-c1sccc1C(=O)O	-25%	32µM*	?	0
CCn1ccc2cc(OC)ccc2c1=S	2%	?	-5%	-83*
O=C(Cn1sc2ccccc2c1=O)NC12CC3CC(CC(C3)C1)C2	-28%	16µM*	20µM*	1
CCn1c([N+](=O)[O-])nc2c1c(=O)[nH]c(=O)n2C	5%	-15%	-10%	-38*
CCOC(=O)c1c(C)n(C)c2cc(Br)c(O)c(O)c12	-23%	?	-10%	-5
CCCCN(C)CC(O)Cn1cc(/C=C/C(=O)c2ccc(C)cc2)c2ccccc21 (configuration not stated)	?	14µM*	-4%	0
C=CCN1C(=O)C2(NNc3ccccc3O2)c2ccccc21 (configuration not stated)	13µM*[quencher]	7.1µM*	4%	-4
Cc1cccc(S(=O)(=O)Nc2ccc(C)c3c2OC(C)(C)C3)c1	-17%	-11%	-2%	-44*
CN(C1=C(N2CCCCC2)C(=O)c2ccccc2C1=O)c1ccccc1	?	?	4%	-27
N#Cc1cc(-c2ccccc2)nn1-c1ccccc1	?	?	?	-41*
SMILES	Tau fluor cs	Tau ThT inhib	Tau fibril FP	FBPA coupling cs
CN(C)CCc1cc2c(c3c1ccc1ccccc13)OCO2	?	?	-6%	-36*!
Cc1cccc(C)c1NC(=O)CN(C)S(=O)(=O)c1ccc2[nH]c3c(c2c1)CCCC3	?	2%	17%	nt
CCOc1ccccc1C(=O)NCc1ccc2c(c1)CCN2C(C)=O	6%	-9%	3%	nt
CSc1nnc2n(C3CCCCC3)c(=O)c3c4c(sc3n12)CCCC4	-2%	-1%	4%	0
CCC(=O)NC1=C(NC(C)c2ccccc2)C(=O)c2ccccc2C1=O (configuration not stated)	-11%	?	2%	-46*
Cc1cc(NC(=O)COc2cccc3cccnc23)no1	-11%	?	2%	-32*
CCOC(=O)C1CCCN(C2=C(NS(=O)(=O)c3ccc(Br)cc3)C(=O)c3ccccc3C2=O)C1 (configuration not stated)	nt	nt	nt	-38*
COc1cc2nc(-c3ccc(Br)o3)oc(=O)c2cc1OC	-17%	?	-6%	-40*
Cc1cccc(N=C2NC(=O)/C(=C/c3cccn3C)S2)c1C	-21%	?	-4%	0
CC(=O)OC1CC(OC(C)=O)[C@]2(C)C(CC(=O)[C@]3(C)C2CC[C@@]2(C)C(c4ccoc4)OC(=O)C4O[C@@]423)C1(C)C (some centres not stated)	-21%	25µM*	32µM*	2
CCCC(=O)OCc1cnc(C)c2oc(=O)c(C(=O)Nc3ccccc3)cc12	-1%	-7%	15%	nt
CC(C)OCCCNC1=C(Cl)C(=O)c2ccccc2C1=O	?	13µM*	7%	-10
Cc1ccc(NC(=O)Nc2ccc3c(c2)N(C)C(=O)CS3)cc1C	1%	8%	2%	0
COc1ccccc1NC(=O)C1=C(C)Nc2nc(SCC(=O)c3ccc(C)cc3)nn2C1c1ccc(F)cc1 (configuration not stated)	14%	12%	-8%	nt
O=c1c2c3c(sc2nc(NCCO)n1CCc1ccccc1)CCCCC3	14µM*[quencher]	?	?	-4
COc1ccc(OCCn2c(C)nc3cc(C)c(C)cc32)cc1	-10%	-11%	2%	nt
O=C(c1cccc([N+](=O)[O-])c1)N1CCN(CCc2ccncc2)CC1	-4%	-2%	0%	nt
O=C(Nc1nc2ccc(F)cc2s1)C1CCN(S(=O)(=O)c2cc([N+](=O)[O-])ccc2Cl)CC1	7.1µM*[quencher]	?	?	-11
CSc1ncc(Cl)c(C(=O)Nc2cc(C(F)(F)F)ccc2Cl)n1	-16%	-4%	-13%	nt
COc1ccc(OC)c(CNC(=O)C2CCN(c3nc4ccccc4nc3C(F)(F)F)CC2)c1	-10%	6%	-2%	nt
Fc1ccc(-c2cnn3c(-c4cccs4)ccnc23)cc1	-14%	1.4µM*	-15%	-1
COc1ccc2c(c1)C(=O)[C@@H](OC(=O)NCCOc1ccccc1)[C@H](c1ccc(OC)c(Br)c1)O2	-15%	-6%	-10%	0
O=C1Nc2ccc(F)cc2C12Nc1ccccc1-c1nnc(SCc3ccccc3F)nc1O2 (configuration not stated)	?	25µM*	?	-10
CC1=NN(c2ccccc2)C(=O)/C1=C/c1ccc[nH]1	-20%	13µM*	-2%	-2
COc1ccc(OC)c(-c2cc(C(=O)Nc3ccc(C)c(C)c3)no2)c1	?	-14%	?	nt
CCC(CC)C(=O)Nc1nnc(S(=O)(=O)N2c3ccccc3CC2C)s1 (configuration not stated)	-22%	14µM*	-3%	3
CCOC(=O)c1cnn2c(C(F)(F)F)cc(-c3ccc(Br)cc3)nc12	-15%	?	-3%	nt
COc1ccc2[nH]c(O)c(N=NC(=O)Cc3cccs3)c2c1	?	16µM*	14%	-7
